Most compounds without a hit are left out; they make up all but 4.3% or so of the library.
GLP1R ag – agonists of human GLP-1 receptor. P43220. HEK293 GLP-1R CRE-luciferase, luminescence, 4-6 h; cells express a hypersensitive GLP-1R form. Potency, µM (doses to about 45.6 µM), for inactives: at the highest dose activation, actives largely listed as activators. 380,000 compounds, 0.007% hits. AID 624172; further: potency means the concentration at half of the fitted maximal effect; % of control where 0% means no effect
Target sequence (P43220 whole entry, looked up): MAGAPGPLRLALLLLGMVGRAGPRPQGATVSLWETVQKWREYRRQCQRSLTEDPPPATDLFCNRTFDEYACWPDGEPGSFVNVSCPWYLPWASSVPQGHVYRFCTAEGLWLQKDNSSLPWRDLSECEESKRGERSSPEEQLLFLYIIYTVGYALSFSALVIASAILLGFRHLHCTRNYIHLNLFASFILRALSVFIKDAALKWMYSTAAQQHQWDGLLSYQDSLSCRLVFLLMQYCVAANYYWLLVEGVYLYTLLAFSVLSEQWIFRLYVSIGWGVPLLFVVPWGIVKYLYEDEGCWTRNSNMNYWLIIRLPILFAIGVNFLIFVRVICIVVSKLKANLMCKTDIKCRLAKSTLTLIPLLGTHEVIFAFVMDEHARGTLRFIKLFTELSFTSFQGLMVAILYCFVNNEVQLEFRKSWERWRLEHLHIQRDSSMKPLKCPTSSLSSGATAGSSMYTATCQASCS
DRD3 agonist – D3 dopamine receptor (human) agonism; P35462; D3R DiscoveRx beta-arrestin cells, luminescence, 90 min; max activation, %; 410,000 compounds, 0.58% hits; AID 652048; in the data active means max activation above about 30%; further: 0% is about no effect
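Cells at 1500/well, incubated overnight, then treated with pinned compounds (dopamine as control) for 90 min at 37 degrees C. DiscoveRx reagent added for 30 - 60 minutes at room temperature; luminescence read.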
D3 antag – antagonists of human D3 dopamine receptor. max response, negative = inhibition, %. 360,000 compounds, 2.5% hits. P35462. D3R cells, DiscoveRx beta-arrestin luminescence, antagonist mode; active compounds read low; in the data active means max response below about -50%; inconclusive means no clear call, values can overlap the other calls; further: on the % scale 0 is the no-effect control and ±100 the full control effect
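Cells plated overnight at 1500 cells/well, then exposed to library compounds with dopamine controls for 90 minutes at 37 degrees C. DiscoveRx reagent added for 30–60 minutes at room temperature; luminescence read, quantitative HTS format.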
GLP-1R inv ag – inverse agonists of human GLP-1 receptor; Potency, µM (top dose mostly 38.3 µM), inactives show top-dose activity change, negative = inhibition, most hits filed as inhibitors; P43220; HEK293 GLP-1R CRE-luciferase, luminescence, 24 h; GLP-1R form is constitutively active; 410,000 compounds, 1.6% hits; further: potency means the concentration at half of the fitted maximal effect; on the % scale 0 is the no-effect control and ±100 the full control effect; nearly all actives have a fitted effect of over 55% in size
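HEK293 cells stably co-expressing constitutively active GLP-1R and a cAMP-responsive luciferase reporter were seeded in DMEM with 10% Nu serum, given compounds after 12 h, and incubated 24 h at 37 deg C. Luminescence was then read.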
Active calls of the source: *; ? = inconclusive; . = no result given. Unless noted, the call rests on the fitted dose curve; in most records, active means well fitted curve in the direction sought with a large enough effect; inconclusive means small, poorly fitted or top-dose-only effect, or another doubt; inactive means no such curve, though single readings can be large; an effect the other way counts as inactive or inconclusive.

SMILES | GLP1R ag | DRD3 agonist | D3 antag | GLP-1R inv ag
COc1ccc(CN2C3CCCC2CC(NC(=O)/C=C/c2ccccc2)C3)cc1 (centres undefined) | 8.2% | -21.1 | -110.7* | ?
CCc1nc2ccc(C(=O)NCCc3c[nH]c4ccccc34)cn2c1N(C=O)CCC(C)C | -0.1% | -18.6 | -1.0 | 5.62µM*
COc1ccc2[nH]c(C(=O)NCCN3CCCCC3)cc2c1 | -1.2% | -15.7 | -25.4 | -29.9%
CC1=C(C(=O)NCc2ccc(Cl)cc2)C2(CCCCCC2)OC1=O | . | -12.5 | . | ?
O=C(CN1C(=O)S/C(=C\C=C\c2ccccc2)C1=O)N1CCOCC1 | 7.0% | -2.4 | 10.5 | -6.3%
Cc1cccc(C)c1NC(=O)CN1CCC(Cc2ccccc2)CC1 | -5.8% | -8.6 | -69.3* | -4.8%
CCOC(=O)C1CCCN(C(=O)C2CCN(Cc3nc(-c4ccc(Cl)cc4)oc3C)CC2)C1 (centres undefined) | 12.2% | -15.6 | -28.4 | ?
COc1cccc(CNC(=O)C2CCN(c3nc4ccc(Cl)cc4[nH]3)CC2)c1 | . | 3.9 | . | -23.4%
O=C(CSc1nc2ncccc2[nH]1)Nc1c(F)cc(F)cc1Br | -5.1% | -3.0 | -57.8* | 17.1%
COc1cccc(N2CC(NC(=O)c3ccc(S(=O)(=O)N4CCCC4)cc3)CC2=O)c1 (centres undefined) | . | -3.8 | . | -1.3%
COc1ccc(-n2sc3ccc(F)cc3c2=O)cc1 | -3.1% | -42.6 | -55.4* | ?
CC1(C)Cc2nc3oc4c(NCCCN5CCOCC5)ncnc4c3cc2CO1 | 15.4% | -5.8 | 2.0 | 11.4%
COc1cc(OC)cc(C(=O)NCC(=O)NCc2ccccn2)c1 | -2.2% | 0.3 | -9.4 | 0.5%
CCCNC(=O)C(Cc1cccc(C#N)c1)NC(=O)c1ccc(C#N)cc1 (centres undefined) | -1.9% | 89.7* | -7.3 | 2.0%
O=C(C(c1ccccc1)c1ccccc1)N1CCCc2ccccc21 | 1.4% | 0.4 | -60.8* | 5.01µM*
COc1cc(OC)cc(-c2nc3ccccc3c(=O)n2OC(=O)c2ccc(C)c(C)c2)c1 | -0.3% | 30.0* | 108.8 | ?
Cc1cccc(CS(=O)(=O)c2ncc(Cl)c(C(=O)NCc3ccc4c(c3)OCO4)n2)c1 | -15.4% | -0.6 | -97.4* | 8.91µM*
COc1ccc(C2=C(CN(C)C)C(c3ccccc3)c3ccccc3O2)cc1 (centres undefined) | -6.2% | -13.5 | -11.0 | ?
CN1CCc2nc3sc(C(=O)Nc4ccccc4C(F)(F)F)c(N)c3cc2C1 | . | 4.3 | . | 8.8%
CC(C)(C)NC(=O)C(OC(=O)c1cccs1)c1ccc(F)cc1 (centres undefined) | -2.1% | 2.4 | 10.8 | -24.4%
COC1=CC(=O)c2ccccc2C1=O | -9.4% | -37.9 | -70.7* | ?
Cc1ccc(S(=O)(=O)N2CCOCC2)cc1NC(=O)COc1cccc(Oc2ccccc2)c1 | -1.9% | 13.0 | 4.1 | 10µM*
Cc1ccc(N2CCN(C(=O)c3cn(C)c4ccc(S(=O)(=O)N(C)C)cc4c3=O)CC2C)cc1 (centres undefined) | -0.9% | -12.7 | . | -3.3%
CCOc1ccc(-c2nc(CNC(=O)NC3CCCCC3)c(C)o2)cc1 | . | 3.0 | . | -3.9%
NC1=C(Br)C(=O)c2ncccc2C1=O | -12.3% | -13.2 | ? | 3.16µM*
SMILES | GLP1R ag | DRD3 agonist | D3 antag | GLP-1R inv ag
Cc1cc(Br)ccc1OCCOCCN1CCCC1 | 0.7% | -21.7 | -73.1* | ?
O=c1c2c(nc(NCCO)n1CC1CCCCC1)-c1ccccc1CC21CCCC1 | 0.9% | 4.1 | -1.8 | 3.98µM*
Cc1ccc(CN2C(=O)C(Cc3ccccc3)Nc3ncnc(N4CCOCC4)c32)cc1 (centres undefined) | -3.8% | -9.2 | -58.2* | 21.4%
CCCc1[nH][nH]c(=O)c1C(c1ccccc1)C(C#N)C#N (centres undefined) | -7.3% | 0.8 | -54.7* | -6.7%
CCNc1ccc(Br)cc(C(=O)/C=C/c2ccc(Cl)cc2)c1=O | 0.1% | -21.9 | ? | 2.82µM*
Cc1ccc(NC(=O)c2cc(-c3cc(Cl)ccc3O)n[nH]2)cc1C | -5.1% | 3.1 | 45.6 | 20.5%
Cn1c(=O)[nH]c(=O)c2c1nc(NN)n2CCOc1ccccc1 | 9.9% | 7.4 | 12.9 | -20.6%
COc1ccc(C)cc1NC(=O)CCCN1C(=O)C(c2ccccc2)Oc2cccnc21 (centres undefined) | 28.8% | 0.5 | -3.4 | 10µM*
OC(c1ccccc1)(c1ccccc1)C1CCN(CCCOc2cccc(OC(F)(F)F)c2)CC1 | -11.6% | -13.5 | -80.5* | ?
Cc1cc(C)cc(NC(=O)CN2CCc3ccccc3C2)c1 | 1.0% | 0.4 | -66.7* | ?
COc1ccccc1N1CCN(CC(=O)N2CCCC2)CC1 | 0.5% | -8.7 | -14.1 | -2.1%
CC(C)(C)NC(=O)C(c1ccc(F)cc1)N(Cc1ccco1)C(=O)CCC(=O)Nc1nccs1 (centres undefined) | 1.0% | -9.9 | -21.3 | -25.3%
CCOC(=O)c1sc(NC(=O)/C=C/c2ccc(OCC)cc2)c(C(=O)OCC)c1C | . | 0.9 | . | 1.5%
O=C(c1cnc2c(c1)COc1ccccc1-2)c1ccccc1O | -4.0% | 10.7 | . | ?
CCCCOc1ccc(CSCCNC(=S)Nc2ccccc2)cc1 | -4.2% | -5.5 | 1.1 | 1.78µM*
COCCNc1nc(NCCOc2ccccc2Cl)c2sc(-c3ccccc3)cc2n1 | 7.5% | 58.0* | 14.7 | ?
COC(=O)c1cc(C)c(C)cc1NC1OC(CO)C(O)C1O (centres undefined) | 1.1% | 2.8 | 23.9 | 12.5%
O=C1c2[nH]nc(-c3ccccc3O)c2C(c2ccc(Cl)cc2)N1Cc1ccco1 (centres undefined) | . | 3.0 | . | ?
COc1cccc(C(=O)OC(C)CN2CCCC2)c1 (centres undefined) | -6.8% | -2.3 | -6.3 | 8.5%
CN(C)c1ccc(Nc2nc3ccccc3n3nnnc23)cc1 | . | -13.7 | . | -4.7%
C=CCN(c1ccccc1Cl)S(=O)(=O)c1cccc(C(=O)NCCc2ccc(OC)cc2)c1 | -3.1% | -3.8 | -1.2 | 4.47µM*
CCCCCCCCCCCCN1[C@@H](CC(=O)OC)c2cc(C(F)(F)F)ccc2S1(=O)=O | 6.4% | -29.1 | ? | 8.0%
CCC(c1nnnn1-c1ccc2c(c1)OCCO2)N1CCN(C/C=C/c2ccccc2)CC1 (centres undefined) | 8.9% | 66.1* | -15.5 | ?
Cc1nn(-c2ccc(F)cc2)c(-n2cccc2)c1C(=O)N1CCN(c2ccc(F)cc2)CC1 | -1.0% | -8.7 | . | ?
